Data published in PubChem BioAssay AID798 (PCMD, 2007).
Among all 220,000 compounds or so, about 300 (0.14%) were called active. Shown is part of a subset that was picked to be rich in actives. Unmarked numbers belong to inactive results.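 How the source made its calls: active means inhibition of at least 40%; inactive means inhibition below 40%.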

Each compound was assayed against Coagulation factor XI (Homo sapiens) (UniProt P03951) (assay: human FXIa protease inhibitors, primary screen, biochemical, 1536-well (AID 798;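 further: fluorescence of freed AMC excited at 355 nm; 0% = enzyme without compound and 100% = no enzyme blank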)). Settings: purified FXIa, Boc-Glu-Ala-Arg-AMC fluorogenic substrate; at 5 µM; stronger effect = higher value.
Chain of Coagulation factor XI (Homo sapiens) (P03951 19-387 limits assumed): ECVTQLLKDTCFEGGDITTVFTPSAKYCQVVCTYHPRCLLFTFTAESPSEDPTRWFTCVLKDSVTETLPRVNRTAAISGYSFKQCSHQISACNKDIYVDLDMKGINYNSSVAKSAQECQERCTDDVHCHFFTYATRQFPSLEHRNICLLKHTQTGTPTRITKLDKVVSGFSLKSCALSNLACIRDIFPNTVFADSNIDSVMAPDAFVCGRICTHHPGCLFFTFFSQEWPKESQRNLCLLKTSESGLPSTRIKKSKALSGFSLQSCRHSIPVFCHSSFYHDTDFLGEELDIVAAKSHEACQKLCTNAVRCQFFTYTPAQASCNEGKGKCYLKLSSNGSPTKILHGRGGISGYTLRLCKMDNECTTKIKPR
Chain of Coagulation factor XI (Homo sapiens) (P03951 388-625 limits assumed): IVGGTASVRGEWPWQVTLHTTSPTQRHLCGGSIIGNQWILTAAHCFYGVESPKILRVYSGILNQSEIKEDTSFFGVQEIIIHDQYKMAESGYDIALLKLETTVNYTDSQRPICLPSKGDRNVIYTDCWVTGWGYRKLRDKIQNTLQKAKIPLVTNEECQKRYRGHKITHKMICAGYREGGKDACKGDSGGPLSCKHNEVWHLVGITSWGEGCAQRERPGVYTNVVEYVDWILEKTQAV

SMILES	inhibition
NCC(O)c1ccc(O)cc1 (stereo not given)	47.9% (active)
CC(C)c1ccc(-n2c(O)c(/C=N/N3CCOCC3)c(=O)[nH]c2=S)cc1	-2.81%
Cc1ccc(Cn2c(C)c3cnn(CC(=O)N4CCC5(CC4)OCCO5)c(=O)c3c2C)cc1	-2.43%
CCCCCn1c(=O)c(C(=O)NCc2ccccn2)c(O)c2ccccc21	4.5%
CSc1ccc(C(=O)C2CCCN(Cc3ccn[nH]3)C2)cc1 (stereo not given)	2.72%
